High-throughput results as filed in PubChem BioAssay.
KinaseGlo FLuc = counter-screen: inhibitors of Kinase-Glo firefly luciferase; Q27757; Kinase-Glo luciferase, ATP luminescence, 8 min; Potency, µM (doses to about 38.3 µM), actives largely listed as inhibitors; actives 0.28% (n = 200,000); AID 1379; also: nearly all actives have a fitted effect of over 60% in size
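Substrate mix (final 50 mM imidazole pH 7.2, 50 mM KCl, 7 mM MgCl2, 10 uM ATP, 0.01% Tween 20, 0.05% BSA) plus pin-tool compound, then Kinase-Glo detection mix; 8 min ambient, luminescence read.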
VP16 counter = Gal4-VP16 reporter inhibition counter-screen; Drosophila S2 Gal4-VP16 UAS-luciferase, luminescence, 20 h; Potency, µM (series often up to 53.6 µM), hits mostly inhibitors; actives 3.5% (n = 310,000); AID 2546;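 also: Gal4-VP16 expression switched on by copper sulfate through the metallothionein promoter; nearly all actives have a fitted effect of over 50% in size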
RORg inh = inhibitors of mouse ROR gamma transcriptional activity. Drosophila S2 Gal4-RORgamma UAS-luciferase reporter, 20 h. P51450. actives 5.4% (n = 310,000). Potency, µM (highest dose often 53.6 µM), hits mostly inhibitors; also: nearly all actives have a fitted effect of over 60% in size
Target sequence (P51450 whole entry, looked up, the tested form may be a part): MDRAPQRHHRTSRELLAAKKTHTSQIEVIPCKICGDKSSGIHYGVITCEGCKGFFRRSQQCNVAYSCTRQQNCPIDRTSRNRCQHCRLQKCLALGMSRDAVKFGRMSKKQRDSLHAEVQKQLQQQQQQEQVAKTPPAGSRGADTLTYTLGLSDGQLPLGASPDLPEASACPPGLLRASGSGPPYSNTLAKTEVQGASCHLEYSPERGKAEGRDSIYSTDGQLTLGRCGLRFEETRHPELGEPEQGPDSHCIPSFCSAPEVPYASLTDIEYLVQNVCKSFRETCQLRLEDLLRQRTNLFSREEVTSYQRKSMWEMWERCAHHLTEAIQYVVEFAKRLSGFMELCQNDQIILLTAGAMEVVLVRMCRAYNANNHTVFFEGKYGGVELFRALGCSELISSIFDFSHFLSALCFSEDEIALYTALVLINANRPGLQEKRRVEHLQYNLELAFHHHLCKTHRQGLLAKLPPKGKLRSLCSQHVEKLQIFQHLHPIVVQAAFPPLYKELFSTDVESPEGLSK
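Stably transfected Drosophila Schneider cells are the test system, with ROR gamma fused to Gal4 and luciferase under UAS control; luminescence is read after 20 hr of 700 uM copper sulfate induction at ambient temperature.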
Each line names hits and unclear results; the compound was inactive in the other large screens. In the library only some 6.2% were active in any assay of this set; here they are far more common. Calls follow the shape of the dose curve; as a rule, active = well fitted curve in the direction sought with a large enough effect; inconclusive = small, poorly fitted or top-dose-only effect, or another doubt; inactive = no such curve, though single readings can be large; an effect the other way counts as inactive or inconclusive.

N#CCCNc1ccc(OCCC#N)cc1	none (no result: KinaseGlo FLuc)
CCCCNC(=O)NNC(=O)c1cc(C)on1	none (no result: KinaseGlo FLuc)
CC1CC=CC2C1C(=O)N(Cc1ccccc1)C2c1ccc(-c2ccc(N(C)C)cc2)cc1F (stereo not given)	none (no result: KinaseGlo FLuc)
CCOC(=O)CS(=O)(=O)c1nc(-c2ccc(F)cc2)cc(C(F)(F)F)n1	VP16 counter 5.01µM, RORg inh 5.62µM
COc1ccc(NS(=O)(=O)c2ccc(N3CCOCC3)c(NC(=O)c3ccc(F)cc3)c2)cc1	none
COc1ccc(/C=N/NC(=S)Nc2ccccc2)cc1COc1ccc(F)cc1	VP16 counter 0.89µM, RORg inh 0.35µM
O=c1c(C(c2ccc(F)cc2)c2c(O)nc3n(c2=O)CCCS3)c(O)nc2n1CCCS2	none (no result: KinaseGlo FLuc)
O=C(c1cc(-c2ccc(Cl)cc2)n(-c2cc(Cl)ccc2Cl)n1)N1CCOCC1	VP16 counter inconclusive, RORg inh inconclusive
CC(=O)CCOC1CCCCO1 (stereo not given)	none
CN(C)c1cccc(C(=O)NCC2CCCO2)c1 (stereo not given)	RORg inh inconclusive
Cc1occc1C(=O)N/N=C/C=C/c1ccccc1[N+](=O)[O-]	VP16 counter inconclusive, RORg inh 11.2µM
NS(=O)(=O)c1ccc(N/N=C2/CCCCC2C2CCCCC2)c([N+](=O)[O-])c1 (stereo not given)	VP16 counter inconclusive
COc1ccc(CNC(=S)Nc2ccccc2-c2ccccc2)cc1	VP16 counter 7.08µM, RORg inh 2µM
CCOc1cc(C(=O)NC(=S)Nn2cnnc2)cc(OCC)c1OCC	none
COc1cccc(C2(O)CCN(CC(=O)NCC3CC3)CC2)c1	none
Cn1c[n+](C)cc1-c1ccc(/C(N)=N/O)cc1	none
COCCNC(=O)Cn1ccc2cc(S(=O)(=O)N3CCCCC3)ccc21	none (no result: KinaseGlo FLuc)
COc1cccc(/C=N/n2c(-c3cccs3)n[nH]c2=S)c1	RORg inh 7.08µM
COC(=O)c1sccc1-n1cccc1C(=O)C(=O)Nc1ccc(F)cc1	none
Nn1c(-c2ccccc2)nc2cc(Cl)ccc2c1=O	none (no result: KinaseGlo FLuc)
CC(C)CCn1c(=O)c2sccc2n2c(CCCC(=O)N3CCN(c4ccccn4)CC3)nnc12	none (no result: KinaseGlo FLuc)
COC(=O)C1=C(C)N(C)C(=S)NC1c1ccc(OC)cc1OC (stereo not given)	VP16 counter inconclusive, RORg inh 16µM
CCOC(=O)/C(C#N)=C/C1=C(N2CCCC2)CC(C)(CC)OC1 (stereo not given)	none
CC(C)c1cccc2cc3c(nc12)-c1cccc(=O)n1C3	none
C#Cc1ccc([C@@H]2C=C(C(=O)N3CCN(Cc4ccc5c(c4)OCO5)CC3)O[C@H](OCC)[C@H]2CCCO)cc1	none (no result: KinaseGlo FLuc)
COc1ccc(C(=O)NCc2nnc(SCC(=O)Nc3nc4ccccc4s3)o2)cc1OC	VP16 counter 8.91µM, RORg inh 11.2µM
CC1=NN(c2nc(-c3ccc(C)cc3)cs2)C(=O)C1N=Nc1ccc(C(N)=O)cc1 (stereo not given)	none
Cc1ccc(S(=O)(=O)NCC(=O)N(CC2CCCO2)C(C(=O)NCC2CCCO2)C(C)C)cc1 (stereo not given)	none (no result: KinaseGlo FLuc)
Cc1cccc(NC(=S)NNC(=O)c2ccc(O)cc2O)c1C	VP16 counter 20µM, RORg inh 7.94µM
O=C(NCCN1C(=O)CCC1=O)c1ccncc1	RORg inh 5.6µM (no result: KinaseGlo FLuc)
COc1ccc(NC(=O)CCNC(=O)c2ccco2)cc1Cl	none (no result: KinaseGlo FLuc)
CCOC(=O)c1ccc(NC(=O)c2ccccc2[N+](=O)[O-])cc1	RORg inh inconclusive
COc1cc2oc(=O)cc(-c3ccc(-c4sccc4C=O)cc3)c2c(OC)c1OC	none
CC(Cc1ccccc1)NC(=S)CN1CCCC1=S (stereo not given)	VP16 counter inconclusive, RORg inh 8.9µM (no result: KinaseGlo FLuc)
Cc1ccc(-c2nc3n(n2)Cc2ccccc2-3)cc1	KinaseGlo FLuc inconclusive, VP16 counter 10µM, RORg inh inconclusive
CCOC(=O)C1CCCN(/C=C2\SC(=S)N(CC)C2=O)C1 (stereo not given)	none (no result: KinaseGlo FLuc)
O=C(COc1ccc(Cl)cc1)Nc1nnc(-c2ccco2)o1	VP16 counter inconclusive, RORg inh 11µM
CCOC(=O)c1ccc(-n2[nH]c(-c3ccccc3)cc2=O)cc1	VP16 counter 5.62µM, RORg inh inconclusive
FC(F)(F)C(F)(F)C(F)(F)C(F)(F)C(F)(F)C(F)(F)F	none (no result: KinaseGlo FLuc)
O=C(Nc1nc2ccccc2s1)c1ccc(Cl)s1	RORg inh 8.91µM
CCOc1ccccc1NC(=S)NCCc1ccc(F)cc1	VP16 counter 10µM, RORg inh 1.6µM
O=C(Nc1nnc(Cc2ccc([N+](=O)[O-])cc2)s1)c1ccc2c(c1)OCO2	none (no result: KinaseGlo FLuc)
COCCN(CCOC)S(=O)(=O)c1ccc(C(=O)Nc2nc(-c3ccncc3)cs2)cc1	none
Cn1c(NC2CCCCC2)cc(=O)n(C)c1=O	none (no result: KinaseGlo FLuc)
COc1ccc(C2C(C(C)=O)=C(O)C(=O)N2c2nccs2)c(OC)c1 (stereo not given)	none
Cc1ccccc1NC(=S)NC(=O)c1cncc(Br)c1	VP16 counter inconclusive, RORg inh inconclusive
O=[N+]([O-])c1ccc(/C=N/Nc2nc(-c3ccccc3)c3cc(Br)ccc3n2)o1	none
CCOCCCn1c(=S)[nH]c2cc(C(=O)N3CCN(C4CCCCC4)CC3)ccc2c1=O	none (no result: KinaseGlo FLuc)
CCN1c2ccccc2-c2nc3ccccc3n2C1c1ccncc1 (stereo not given)	none (no result: KinaseGlo FLuc)
CC(=O)N(C)c1ccc(NC(=S)Nc2ccc(C(C)C)cc2)cc1	VP16 counter 22µM, RORg inh 7.1µM
O=C(CCCCC(=O)NCCCc1ccccc1)NCCCc1ccccc1	none (no result: KinaseGlo FLuc)
C/C(O)=C(\C#N)c1nc2ccccc2[nH]1	VP16 counter 14µM, RORg inh inconclusive
O=C(N/N=C/c1coc2ccccc2c1=O)c1cn(-c2ccccc2)nc1-c1ccccc1	none
O=C(N/N=C/c1ccc(Br)s1)c1cccnc1	VP16 counter 15.8µM, RORg inh 1.26µM
CCc1ccc2c(CN(CC)Cc3nc4ccccc4c(=O)[nH]3)cc(=O)oc2c1	VP16 counter inconclusive, RORg inh 8.91µM
O=C(NC12CC3CC(CC(C3)C1)C2)c1cncc(Br)c1	none (no result: KinaseGlo FLuc)
CCOC(=O)COn1c(=O)c(-c2ccccc2)[n+]([O-])c2ccccc21	none (no result: KinaseGlo FLuc)
Clc1ccccc1COc1ccc(/C=N/n2cnnc2)cc1	none
c1cc2c3c(cccc3c1)C(N1CCCCC1)=N2	RORg inh inconclusive (no result: KinaseGlo FLuc)
COc1ccc2c(c1)C(=O)[C@H](OC(=O)Nc1cc(OC)c(OC)c(OC)c1)[C@@H](c1ccc(OC)c(Br)c1)O2	none
O=C(N/N=C/c1cccs1)c1cc(C2CC2)nc2ccccc12	VP16 counter 18µM, RORg inh 10µM
Cc1cccc(C(=O)Nc2ccc3ccccc3c2)c1	none (no result: KinaseGlo FLuc)
O=S(=O)(c1ccc(Cl)c(NC(=S)Nc2cccc(O)c2)c1)N1CCOCC1	none
Cc1ccc(S(=O)(=O)N2CCC(C(=O)NNC(=O)c3cccnc3)CC2)cc1	none
CC(=O)NCCNc1nc(-c2cccc(C#N)c2)nc2ccccc12	none (no result: KinaseGlo FLuc)
N=C1C(c2ccccc2)=C(O)CN1c1cccc(S(=O)(=O)Nc2cccc(C(F)(F)F)c2)c1	none
Cc1sc2nc(CN3CCOCC3)nc(NCCc3ccccc3)c2c1C	VP16 counter inconclusive, RORg inh 7.1µM
C=C1CC[C@@H]2O[C@@]2(C)CC[C@H]2[C@H]1CC2(C)C	none
C=CCNC(=O)/C(C#N)=C/c1ccc(OS(=O)(=O)c2ccc(C)cc2)c(OC)c1	VP16 counter inconclusive, RORg inh 11µM
COC(=O)C1=C(C)NC(=O)NC1c1ccc(-c2ccc(F)cc2)o1 (stereo not given)	none
Cc1ccc(C)n1CCN1CCN(S(=O)(=O)c2ccc(F)cc2F)CC1	none (no result: KinaseGlo FLuc)
CCSC1(SCC)N=C(N)C2(C#N)C(c3ccccc3)NC3=C(CCC3)C12C#N (stereo not given)	RORg inh inconclusive
COc1cccc(/C=N/Nc2nc(N3CCCC3)nc(N3CCCC3)n2)c1O	VP16 counter inconclusive, RORg inh 10µM
Cc1ccc2[nH]c(O)c(N=Nc3ccccc3C)c2c1	none (no result: KinaseGlo FLuc)
O=C(Nc1ccccc1F)Nc1ccccc1Br	VP16 counter inconclusive
